# Experimental data as given in PubChem BioAssay AID1490 (National Center for Advancing Translational Sciences (NCATS), 2009).
# Where “and” joins values, the source holds several entries; their conditions need not be identical. Identical values can stand only once. Screen size: about 310,000 compounds; about 11,000 (3.5%) were called active. Another 4% or so got no clear call; they are omitted. This excerpt belongs to a sample that is enriched for actives. A number with no mark means an inactive call. Calls follow the shape of the dose curve; as a rule, active = well fitted inhibition curve with a large enough effect; inconclusive = small, poorly fitted or top-dose-only effect, or another doubt; inactive = no such curve, though single readings can be large or run the other way.
# Target: 4'-phosphopantetheinyl transferase ffp (Bacillus subtilis) (UniProt Q9F4F7)
# Assay: qHTS Assay for Inhibitors of Bacillus subtilis Sfp phosphopantetheinyl transferase (PPTase);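 also: the enzyme is Sfp with the accession as filed and its product quenches rhodamine fluorescence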;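 as to largest response in the series, negative = inhibition: 0% = enzyme reaction without inhibitor and -100% = no enzyme wells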
# Conditions: Biochemical Sfp PPTase activity
# How it was run: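 Sfp 15 nM + cpd, 15 min RT; start w/ rhodamine-CoA 5 uM, BHQ-2-YbbR 12.5 uM (final); 50 mM Hepes pH 7.6, 10 mM MgCl2, 0.01% NP-40, 0.01% BSA; read 525/598 nm at 0 and 30 min.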
# Potency is read from the fitted curve at half-maximal effect.
Structure (SMILES),"largest response in the series, negative = inhibition",Potency
Cc1ccc(S(=O)(=O)N/N=C\c2cc3c(cc2[N+](=O)[O-])OCO3)cc1,-17.6%,–
CC(C)(C)C(=O)CSc1nc2ccccc2o1,7.38%,–
CC(C)(C)OC(=O)NCCCC1=CC2=CC(=O)C(C)(OC(=O)c3ccco3)C(=O)C2=CO1 (stereo not drawn),-0.751%,–
COC(=O)NNC1=CC(=O)CC(C)(C)C1,-3.96%,–
CC(C)n1c(O)c(N=Nc2ccccn2)c2ccccc21,–,50.1 µM (active)
CCC(C(=O)OC)n1cnc2scc(-c3ccc(C)cc3)c2c1=O (stereo not drawn),6.01%,–
C=CCOc1ccc(/C=C/C(=O)OCC(=O)NC2CCCCCC2)cc1,16.7%,–
CCCCCn1c(SCCC(C)C)nc2c1c(=O)[nH]c(=O)n2C,–,28.2 µM (active)
CC(=O)N1CCOc2ccc(S(=O)(=O)N3CCC(C(=O)Nc4ccccc4F)CC3)cc21,2.67%,–
CCC(c1nnnn1C1CCCC1)N1CCN(C(=O)c2ccco2)CC1 (stereo not drawn),6.92%,–
Nc1cc(N2CCCCCC2)c2nonc2c1[N+](=O)[O-],12.7%,–
O=C(Nc1ccccc1)Nc1ccc(C(F)(F)F)cn1,11.2%,–
Cc1csc(NC(=O)Nc2ccccc2[N+](=O)[O-])n1,-6.55%,–
CCCCC(=O)Nc1nnc(S(=O)(=O)N(C)Cc2ccco2)s1,-1.11%,–
COc1cccc(CNC(=O)CN(C)S(=O)(=O)c2ccc3c(c2)c(=O)n(C)c(=O)n3C)c1,-4.3%,–
Cc1ccc(S(=O)(=O)N(CC(O)CN2C(=O)NC(C)(C)C2=O)c2cccc([N+](=O)[O-])c2)cc1 (stereo not drawn),5.58%,–
S=c1[nH]nc(-c2cc(-c3ccccc3)n[nH]2)n1/N=C/c1c2ccccc2cc2ccccc12,–,50.1 µM (active)
N#C/C(=C/c1ccc(N2CCCCC2)o1)C(=O)NCCc1c[nH]c2ccccc12,-16.2%,–
CC(CCc1ccccc1)NC(=O)c1cnc(Cl)c(Cl)c1 (stereo not drawn),8.93%,–
COc1cc2c(cc1OC)CN(CC(=O)Nc1ccc(F)cc1)CC2,2.33%,–
Cc1ccc(CNC(=O)C2(C(F)(F)F)C/C(=C\Cc3ccccc3)CCCO2)o1 (stereo not drawn),–,35.5 µM (active) and 50.1 µM (active)
COc1ccccc1N1CCN(/N=C\C(Br)=C\c2ccccc2)CC1,–,31.6 µM (active)
Cc1nc([N+](=O)[O-])cn1CC(=O)Nc1ccc(Cl)cc1,16.2%,–
C=C1CCN(C(CC(C)C)C(=O)N2CCOCC2)S(=O)(=O)c2ccccc21 (stereo not drawn),-9.91%,–

Structure (SMILES),"largest response in the series, negative = inhibition",Potency
CC(C)=C1SC(N2CCN(c3cccc(C)c3)CC2)=NC1=O,-3.03%,–
Cc1ccccc1NC(=O)CSc1nc2ccc(Nc3nc(N4CCOCC4)nc(N4CCOCC4)n3)cc2s1,-16.9%,–
CCOC(=O)C1(C)NC(c2ccco2)C2C(=O)N(c3ccccc3)C(=O)C21 (stereo not drawn),27.2%,–
C/C(CC1CC(C)(C)OC1=O)=N/Nc1nc(-c2ccccc2)cs1 (stereo not drawn),–,50.1 µM (active)
O=C1CC(N2CCN(c3ccc(F)cc3)CC2)C(=O)N1c1ccccc1 (stereo not drawn),0.505%,–
COC(=O)c1sc(=S)n(-c2ccccc2)c1N,–,31.6 µM (active)
COc1ccc(N(C(=O)c2snc(C(N)=O)c2N)C(C(=O)NC2CCCC2)c2ccc(C)o2)c(OC)c1 (stereo not drawn),-2.29%,–
COc1ccc(C(=O)Nc2ccccc2C(=O)N2CCN(c3ccccc3)CC2)cc1,5.69%,–
CCOc1ccccc1CN1CCN(C2CCC2)CC1CCO (stereo not drawn),17.6%,–
CCOC(=O)c1cccc(NS(=O)(=O)c2c(C(=O)N3CCCCCC3)c(C)n(C)c2C)c1,2.36%,–
Cc1ccc(NC(=O)[C@H](Cc2ccccc2)NC(=O)C2CCNCC2)cc1,1.09%,–
Cc1cc(C)n(-c2ccc3nncn3n2)n1,10.3%,–
CCC(CC)c1nnc(NC(=O)C2CCN(C(=O)c3ccco3)CC2)s1,–,39.8 µM (active)
Cc1ccccc1C(=O)N1CCN(c2ccc(NC(=O)c3cccs3)cc2)CC1,13.1%,–
O=C(CN1C(=O)COc2ccc(Cl)cc21)N1CCOCC1,9.91%,–
N#C/C(=C\c1ccc(O)c(O)c1)C(=O)NCc1ccccc1,-22.3% and -19.4%,–
COCc1c(C(=O)N/N=C/C2CC=CCC2)nnn1-c1nonc1N (stereo not drawn),-0.608%,–
FCOC(C(F)(F)F)C(F)(F)F,11.5%,–
CCCCC(CC)CNC(=O)C(=O)C1C(=O)Nc2ccccc21 (stereo not drawn),22%,–
Cn1c(SCC(=O)c2cccs2)nnc1-c1ccco1,–,22.4 µM (active)
FC(F)(F)c1cccc(Nc2ncnc3ccccc23)c1,5.92%,–
C/C(=N\NC(N)=S)c1ccncc1,–,79.4 µM (active)
Cc1ccc(C)c(S(=O)(=O)N2CCCOC2CNC(=O)C(=O)NC2CCCCC2)c1 (stereo not drawn),11.5%,–
N=C(N)SCc1cccc2ccccc12,-0.359%,–
